Assay outcomes as filed in PubChem.
Most compounds without a hit are left out; they make up all but 3.5% or so of the library.
TEAD-YAP block: TEAD-YAP interaction inhibition; HEK-TIYL cells, TEAD-Gal4/YAP UAS-luciferase luminescence; inhibition, % at 9.12 µM; 1.4% of 640,000 active; AID 1259422; in the data active = inhibition above about 32%
FBW7 act: activators of human E3 ligase FBW7 | AlphaScreen FBW7–phospho-cyclin E peptide binding, activator screen | normalized activity (activation), % at 26.1 µM | 0.13% of 650,000 active | AID 1259310; in the data active = normalized activity above about 1.9%;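 also: purified mutant Fbw7 with reduced substrate affinity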
Target sequence (Q969H0 whole entry, looked up): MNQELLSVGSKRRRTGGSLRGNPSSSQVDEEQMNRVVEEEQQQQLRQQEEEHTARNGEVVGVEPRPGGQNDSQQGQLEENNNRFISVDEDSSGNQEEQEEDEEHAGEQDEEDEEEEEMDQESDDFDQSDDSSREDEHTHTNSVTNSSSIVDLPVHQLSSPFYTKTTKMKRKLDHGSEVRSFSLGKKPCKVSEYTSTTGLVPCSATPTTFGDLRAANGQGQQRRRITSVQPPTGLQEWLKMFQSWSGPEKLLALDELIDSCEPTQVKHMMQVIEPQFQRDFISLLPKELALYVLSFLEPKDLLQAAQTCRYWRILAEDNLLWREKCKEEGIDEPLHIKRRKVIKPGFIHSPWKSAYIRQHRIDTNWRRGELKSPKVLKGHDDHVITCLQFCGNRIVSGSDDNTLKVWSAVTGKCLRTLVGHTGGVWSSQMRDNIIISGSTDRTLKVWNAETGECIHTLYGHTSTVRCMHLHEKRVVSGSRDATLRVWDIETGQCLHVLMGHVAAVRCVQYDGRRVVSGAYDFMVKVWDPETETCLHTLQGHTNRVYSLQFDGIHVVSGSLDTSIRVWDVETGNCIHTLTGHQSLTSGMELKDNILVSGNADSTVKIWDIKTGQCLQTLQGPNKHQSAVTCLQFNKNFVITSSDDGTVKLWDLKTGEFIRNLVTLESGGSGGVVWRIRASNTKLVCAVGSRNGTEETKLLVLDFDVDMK
MITF primary: blocks human microphthalmia-associated transcription factor; AlphaScreen MITF homodimerization, bead proximity signal; 0.91% of 650,000 active; inhibition, % at 2.6 µM; AID 1259374; in the data active = inhibition above about 50%
GPR151 ag: human GPR151 activation | 1% of 650,000 active | activation, % at 11.2 µM | PathHunter beta-arrestin GPR151 cells, luminescence; in the data active = activation above about 4.9%
A number is an active result; – = inactive; · = not tested or not shown.

SMILES | TEAD-YAP block | FBW7 act | MITF primary | GPR151 ag
COc1cc(C(=O)N2CCN(Cc3ccccc3F)CC2)cc(OC)c1OC | – | – | – | –
O=C(CCc1nnc(C2CCCCC2)o1)NCc1csc(Cc2ccccc2)n1 | – | – | – | –
CCn1nnc2c(NCc3ccc4[nH]c(C)cc4c3)ncnc21 | 65.5 | – | – | –
Cc1ccc(NCCNS(=O)(=O)c2ccccc2Cl)nn1 | – | – | – | –
COc1ccc(N2C(=O)/C(=C/C=C/c3ccco3)C(=O)NC2=S)c(OC)c1 | – | – | 76 | –
CC(=O)N1CCC(Oc2ccc(C(=O)NCCc3ccccc3)cc2)CC1 | – | – | – | –
CCOc1ccc(/C=C/C(=O)Nc2ncc(Cc3ccc(C)cc3)s2)cc1 | – | – | – | –
CN(C)CN1C(=O)S/C(=C/c2ccccc2Cl)C1=O | – | – | – | –
CCOc1ccc(C2C=C(c3ccc(CC)cc3)Nc3ncnn32)cc1OC (stereo unspecified) | 37.4 | – | – | –
CCOC(=O)c1c(NC(=O)c2cc(-c3ccc(C(C)C)cc3)nc3ccccc23)sc2c1CCC(CC)C2 (stereo unspecified) | – | – | – | –
COc1cccc(C(=O)Nc2nc3c(OC)ccc(C)c3s2)c1OC | – | – | – | –
CCN(CCN(C)C)Cc1ccc(NC(C)=O)cc1 | – | – | – | –
COc1ccc(CN2CCN(C(=O)c3cccc(OC)c3)CC2)cc1 | – | – | – | –
Cc1ccc(-c2cccc3cnc(Nc4ccc(C(=O)N5CCCC5)cc4)nc23)cn1 | 50 | – | – | –
Brc1ccc(-c2nc(-c3cccnc3)no2)cc1 | – | – | – | –
Cc1ccc(C(Nc2cc(Cl)ncn2)C(F)(F)F)cc1 (stereo unspecified) | 34 | – | – | –
COc1ccc(OCc2cc(C(=O)N3CCC(N(C)C)C3)no2)c(Cl)c1 (stereo unspecified) | – | – | – | –
O=C(Nc1nc(-c2cccs2)cs1)c1ccc(Br)cc1 | – | – | – | –
O=C(COC(=O)c1ccc(S(=O)(=O)N2CCc3ccccc3C2)cc1)c1ccccc1 | – | – | – | –
O=C(COc1ccccc1-c1ccccc1)N/N=C/c1ccccn1 | 51 | – | – | –
COc1cc(OC)cc(C(=O)N2CCN(c3cc(Cl)ccc3C)CC2)c1 | 53.9 | – | – | –
Oc1ccc(CCNc2nc(Nc3ccccn3)nc3c2ncn3-c2ccccc2)cc1 | 34 | – | – | –
COc1ccc(OC)c([C@@H]2Nc3ccc(C(=O)O)cc3[C@@H]3C=CC[C@@H]32)c1 | – | – | – | –
O=C(Cn1c(=O)oc2ccccc21)NCc1ccc(F)cc1 | – | – | – | –
COc1ccc(CCNc2nc(Nc3cccc(N(C)C)c3)ncc2C)cc1 | – | – | – | –
SMILES | TEAD-YAP block | FBW7 act | MITF primary | GPR151 ag
CS(=O)(=O)c1ncc(Cl)c(C(=O)C(C#N)c2nc3ccccc3s2)n1 (stereo unspecified) | 74.3 | – | – | –
COc1ccc(-n2c(O)c(C=Nc3cc(OC)ccc3OC)c3ccccc3c2=O)cc1 | – | – | – | –
CC(O)CNCC(O)COc1cc(Cl)ccc1Cl (stereo unspecified) | – | – | – | –
Cc1cccc(C)c1OCC(=O)N/N=C/c1ccccc1F | 37 | – | – | –
COc1ccc(C(=O)C2CCCN(S(=O)(=O)c3c(C)nn(C)c3Cl)C2)c(C)c1 (stereo unspecified) | – | – | – | –
COC(=O)C1=C(C)N=c2s/c(=C\c3ccc([N+](=O)[O-])cc3)c(=O)n2C1c1ccc(OC)cc1 (stereo unspecified) | – | – | – | –
Cc1cnc(Nc2cccc(N(C)C)c2)nc1Nc1ccccc1 | 46 | – | – | –
CC(=O)Nc1ccc(Nc2ccnc(Nc3ccncn3)n2)cc1 | – | – | – | –
CCc1cc2cc3c(cc2nc1SCC(=O)N1CCCC1)OCO3 | – | – | – | –
Cc1ccc(-c2csc(NC(=O)c3ccc(S(=O)(=O)N4CCOCC4)cc3)n2)o1 | – | – | – | –
O=C(Nc1ccc2c(c1)OCCO2)c1ccc(C(=O)Nc2ccc3c(c2)OCCO3)nc1 | 64.5 | – | – | –
Cc1ccc(Cl)cc1N1CCN(C(=O)c2coc(=O)c3ccccc23)CC1 | 61.2 | – | – | –
Cc1ccc(Nc2nc(-c3c(C)nc4ncccn34)cs2)cc1 | 60 | – | – | –
O=C(/C=C/c1ccc(O)c(O)c1)O[C@H](Cc1ccc(O)c(O)c1)C(=O)O | · | · | 90 | –
COc1ccc(/C=N/Nc2nc(-c3ccc(OC)c(OC)c3)cs2)cc1 | – | – | – | –
CCOc1ccc(NC(=O)c2ccc(F)c(S(=O)(=O)N3CCCc4ccccc43)c2)cc1 | 43 | – | – | –
CCOC(=O)c1ccc(N2C(=O)CC(NCCc3ccc(S(N)(=O)=O)cc3)C2=O)cc1 (stereo unspecified) | – | – | – | –
CC1CN=C(N(C)C(=O)Nc2cccc(Cl)c2)S1 (stereo unspecified) | – | – | – | –
Nc1c(C(=O)N2CCOCC2)sc2nc3c(cc12)CCCCC3 | 86.8 | – | – | –
O=C(N/N=C/c1ccco1)c1cc(O)c(O)c(O)c1 | – | – | 87 | –
Cc1ccc2cc3c(N)c(C(=O)Nc4ccc5c(c4)OCCO5)sc3nc2c1 | 70.8 | – | – | –
Cc1cc(N2CCC(C(=O)NC(C)C)CC2)n2nc(C)c(-c3ccc(Cl)cc3)c2n1 | – | – | – | –
c1ccc2c(c1)CC/C2=N/Nc1ccc2ccccc2n1 | 74.4 | – | – | –
O=C(C1CCN(Cc2cc(Cl)ccc2O)CC1)N1CCN(Cc2ccccc2)CC1 | – | – | 59 | –
Cc1nc2ncccn2c1-c1csc(Nc2ccc(Cl)cc2)n1 | 54 | – | – | –
SMILES | TEAD-YAP block | FBW7 act | MITF primary | GPR151 ag
O=Cc1cccc(-c2ccc(N3CCOCC3)nc2)c1 | 47 | – | – | –
c1ccc(-c2cn[nH]c2C2CCN(Cc3ccncc3)CC2)cc1 | – | – | – | –
CN1CCN(Cc2cc(Cl)c(O)c3ncccc23)CC1 | 90.2 | – | 97.9 | –
COc1ccc(C(=O)NCCOc2ccccc2OC)cc1OC | – | – | – | –
CCn1c2ccccc2c2cc(CN3CCN(C(=O)c4ccccc4)CC3)ccc21 | – | – | – | –
CC(C)(CN1CCN(c2cccc(Cl)c2)CC1)NS(=O)(=O)c1ccccc1 | – | – | – | –
CCOc1cc(/C=C2\C=C(c3ccc(Cl)cc3)OC2=O)cc(Br)c1OC(C)=O | – | – | – | –
CCOC(=O)c1cc2sc(Br)cc2n1CC(=O)N(C)C | 34.4 | – | – | –
CC(NS(=O)(=O)c1ccc([N+](=O)[O-])cc1)c1ccccc1 (stereo unspecified) | – | – | – | –
C/C(=C\c1ccccc1)CN1CCC(C(=O)N2CCCC2)CC1 | – | – | – | –
N#C/C(=C\c1ccccc1)C(=O)OCC(=O)Nc1ccc(C(F)(F)F)cc1[N+](=O)[O-] | – | – | – | –
O=C(N/N=C\c1ccc(O)cc1O)c1cncc(Br)c1 | – | – | 79.0 | –
O=c1c(-c2cc3ccccc3o2)coc2cc(O)ccc12 | 36 | – | – | –
Cc1ccccc1CC(=O)N1CCC(n2nccc2NC(=O)CCOc2ccccc2)CC1 | – | – | – | –
COC(=O)C1=C(C)Nc2ncnn2C1c1cccc(OC)c1 (stereo unspecified) | – | – | – | –
O=C(NCC1CCCO1)c1ccc(CNc2nc(=S)[nH]c3ccccc23)cc1 (stereo unspecified) | – | – | – | –
O=C(c1ccc(-c2ccccc2)cc1)N1CCN(Cc2ccncc2)CC1 | – | – | – | –
Cc1nc(-c2coc3cc(O)ccc3c2=O)cs1 | 34 | – | – | –
CCOC(=O)c1ccc(NC(=O)Cn2cnc3c(cnn3C(C)(C)C)c2=O)cc1 | – | – | – | –
